# Screening results: PubChem, National Center for Advancing Translational Sciences (NCATS)
# In the library only some 10% were active in any assay of this set; here they are far more common.
# Lamin A splicing: qHTS Assay for Modulators of Lamin A Splicing. HeLa LMNA splicing GFP/RFP minigene ratio, 48 h. Potency, µM (series often up to 46.1 µM), for inactives: at the highest dose ratio change, negative = inhibition, usual class: inhibitors. 0.01% of 200,000 active. AID 1487, 2009; active = well fitted inhibition curve with a large enough effect in the signal ratio, with a control signal flat, not every such curve was filed as active; inconclusive = small, poorly fitted or top-dose-only effect, or effect the other way, or a change in a side signal; the % refers to the signal ratio; note: potency is the fitted concentration of half-maximal effect
#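 Read-out is the ratio of GFP to DsRed2 object intensity, acquired by 488 nm laser-scanning cytometry on HeLa lamin A-EGFP minigene reporter cells. Compound incubation 48 hrs at 37 °C in Opti-MEM with 2% FBS; DMSO 0.5% final.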
# PNC inhibitor: High Content Assay for Compounds that inhibit the Assembly of the Perinucleolar Compartment; PC3M PTB-GFP, PNC prevalence imaging, 16 h; hits give low values; activity change (PNC), negative = inhibition, % at 10 µM; 3.1% of 140,000 active; AID 2417, 2010;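 active = readout at or below -70, meaning at least 70% loss of cells showing the perinucleolar compartment, a nuclear body marking cancer cells; inconclusive = readout between -30 and a set limit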;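 note: plate controls were DMSO wells for no effect and camptothecin positive control wells for full effect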
#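 Read-out is percentage of cells bearing a perinucleolar compartment, from automated 20x imaging of fixed, Hoechst-stained PC3M PTB-GFP cells. Cells were seeded 4 h, then exposed 16 h to compound (23 nl of library stock) in duplicate plates.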
# ALDH1A1 block: qHTS Assay for Inhibitors of Aldehyde Dehydrogenase 1 (ALDH1A1); Potency, µM (series often up to 75.3 µM), without a hit: top-dose activity, negative = inhibition, actives largely listed as inhibitors; 7.3% of 220,000 active; AID 1030, 2008; Purified ALDH1A1, NADH fluorescence, propionaldehyde substrate; Aldehyde dehydrogenase 1A1 (Homo sapiens), P00352;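 note: potency is the fitted concentration of half-maximal effect; plate controls were no enzyme wells and a reference inhibitor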
# Luc counter: Counterscreen for Luciferase (Kinase-Glo TM) Inhibition. Potency, µM (highest dose often 38.3 µM), for inactives: top-dose activity change, negative = inhibition, actives largely listed as inhibitors. 0.28% of 200,000 active. AID 1379, 2008. Kinase-Glo luciferase, ATP luminescence, 8 min; active = well fitted inhibition curve with a large enough effect; inconclusive = small, poorly fitted or top-dose-only effect; note: potency is the fitted concentration of half-maximal effect; nearly all actives have a fitted effect of over 60% in size
#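 Substrate mix (final 50 mM imidazole pH 7.2, 50 mM KCl, 7 mM MgCl2, 10 uM ATP, 0.01% Tween 20, 0.05% BSA) plus pin-tool compound, then Kinase-Glo detection mix; 8 min ambient, luminescence read.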
# IMPase inh: qHTS Assay for Identifying the Cell-Membrane Permeable IMPase Inhibitors | AID 901, 2007 | inhibition (IP1 accumulation), % at 46.1 µM | Inositol monophosphatase 1 (Rattus norvegicus), P97697 | 120,000 tested, under 10 active | CHO-M1 cells, IP1 accumulation, HTRF TR-FRET ratio; active = well fitted curve in the direction sought with a large enough effect in the signal ratio, not every such curve was filed as active; inconclusive = small, poorly fitted or top-dose-only effect, or a change in a side signal; inactive = no such curve, though single readings can be large or run the other way; the % refers to the signal ratio;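 note: cells stimulated with carbachol in lithium chloride buffer; plate controls were DMSO basal wells for no effect and reference inhibitor wells for full effect; higher means more IMPase inhibition seen as more IP1 and lower FRET ratio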
# Target sequence (P97697 whole entry, looked up): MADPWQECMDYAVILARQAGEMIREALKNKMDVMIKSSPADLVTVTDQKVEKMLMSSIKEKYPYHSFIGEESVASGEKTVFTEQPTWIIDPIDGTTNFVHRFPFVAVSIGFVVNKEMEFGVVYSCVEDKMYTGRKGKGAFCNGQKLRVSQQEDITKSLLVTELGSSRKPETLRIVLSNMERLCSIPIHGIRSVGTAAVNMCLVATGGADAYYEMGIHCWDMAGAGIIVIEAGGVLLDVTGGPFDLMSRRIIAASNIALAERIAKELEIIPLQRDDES
#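 Elevated IP1 in lysates lowers TR-FRET signal (665/620 ratio and 620 channel reported). Cells were CHO-M1, given carbachol (50 uM as added) plus 50mM LiCl, pH 7.4, 30 min, 37C; compounds titrated up to 46 uM; AC50 by Hill equation.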
# HPGD block: qHTS Assay for Inhibitors of HPGD (15-Hydroxyprostaglandin Dehydrogenase); 4.3% of 150,000 active; AID 894, 2007; 15-hydroxyprostaglandin dehydrogenase [NAD(+)] (Homo sapiens), P15428; Potency, µM, inactives show at the highest dose activity change, negative = inhibition, hits mostly inhibitors; purified HPGD, NADH fluorescence kinetic, PGE2 substrate; note: potency is the fitted concentration of half-maximal effect
# Target sequence (P15428 whole entry, looked up): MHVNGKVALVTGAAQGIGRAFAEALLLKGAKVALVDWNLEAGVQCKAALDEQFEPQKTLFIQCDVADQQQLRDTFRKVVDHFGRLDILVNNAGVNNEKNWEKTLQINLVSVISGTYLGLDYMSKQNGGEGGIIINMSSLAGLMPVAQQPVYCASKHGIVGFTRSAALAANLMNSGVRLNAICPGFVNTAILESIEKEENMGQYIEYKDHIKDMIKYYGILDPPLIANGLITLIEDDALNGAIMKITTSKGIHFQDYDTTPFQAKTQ
#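 NADH formation kinetics: reaction with 30 uM PGE2 and 1 mM NAD+ (final), 20 nM enzyme, Tris-HCl pH 8 with Tween 20, after 15 min compound preincubation at room temperature. Fluorescence change, last versus first of five reads.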
# An asterisk follows results filed as active; ? = inconclusive; / = no result shown; [ ] = remark or other dose. Unless noted, calls come from the whole dose curve; as a rule, active = well fitted inhibition curve with a large enough effect (not every such curve was filed as active); inconclusive = small, poorly fitted or top-dose-only effect, or another doubt; inactive = no such curve, though single readings can be large or run the other way. Unless noted, % is set by controls: 0 for no effect and ±100 for the full control effect.
SMILES,Lamin A splicing,PNC inhibitor,ALDH1A1 block,Luc counter,IMPase inh,HPGD block
CC(CNC(=O)Cn1c(-c2cccs2)cc2ccccc21)c1ccccc1 (stereo not given),-19.3%[46 µM],/,/,/,/,/
Cc1cc2sc(C)[n+](CCCOS(=O)(=O)O)c2cc1C,/,/,-0.7%[13.5 µM],-3.6%[7.66 µM],/,-2.4%
Cc1ccccc1C1C(C#N)=C2N=C(N)c3c(sc4c3CCCCC4)N2C2=C1C(=O)CCC2 (stereo not given),?,34.9,2.24µM*,0.2%,-4.3,-11.5%
C[C@@]12CCC(O)C[C@H]1CCc1ccccc12 (stereo not given in full),-10.0%,/,-1.9%,-0.6%,/,-5.8%
O=C(NCCN1CCOCC1)c1ccc(=O)oc1,7.2%,-126.9*,-4.6%,0.4%,-8.2,-23.7%
O=C(C1=C(O)C(=O)N(CCOCCO)C1c1cccs1)c1cccs1 (stereo not given),?,-2.9,2.24µM*,-4.3%,?,-9.8%
CCNc1ncc2nc(-c3ccccc3)c(=O)n(CCOC)c2n1,-10.4%,/,?,/,/,/
CCC(C)C1C(C#N)=C(N)OC2=C1C(=O)CC(C)(C)C2 (stereo not given),-10.4%,13.3,11.2µM*,-1.9%,-2.1,-15.6%
CN(/C=C/C(=C/C=[N+](C)c1ccccc1)OCCCS(=O)(=O)[O-])c1ccccc1,-2.4%[46 µM],/,/,1.7%,/,/
COc1ccc(CN(C(=O)Nc2cc(C)ccc2C)C2CCN(C(C)=O)CC2)cc1,17.1%[46 µM],/,/,/,/,/
COc1ccc(-n2nnnc2-c2ccccc2)cc1,-14.7%,-82.5*,9.1%,-2.1%,2.7,-11.4%
C/C=C/c1ccc(OCCN2C(=O)NC(C)(C)C2=O)c(OC)c1,-8.7%,17.2,?,-3.6%,22.0,-9.6%
O=C(Nc1ccc(C(=O)N2CCOCC2)cc1)Nc1ccc(Cl)cc1Cl,/,/,-6.4%,2.2%,/,/
COc1ccc2cc(CN(CC3CCCO3)C(=S)NCc3ccco3)c(=O)[nH]c2c1 (stereo not given),/,/,3.55µM*,-1.2%,/,/
O=C(NN=C1CCCC1)c1[nH]c2ccc(Cl)cc2c1-c1ccccc1,/,/,11.2µM*,/,/,/
Cc1nc([N+](=O)[O-])c(Br)n1CC(=O)c1cccc([N+](=O)[O-])c1,-2.1%[9.22 µM],/,25.1µM*,5.7%,/,/
O=C(O)/C=C/C(=O)Nc1ccc(SC(F)(F)C(F)(F)C(F)(F)F)cc1,?,/,28.2µM*,4.9%,/,/
O=C1CC(NCc2ccc3c(c2)OCO3)C(=O)N1CCc1ccccc1 (stereo not given),6.8%,0.0,14.1µM*,-1.1%,14.0,-18.8%
CC(=O)N(c1ccccc1)C1SC(=O)N(c2ccccc2)C1=O (stereo not given),14.0%,-0.6,0.631µM*,14.4%,6.4,-15.3%
CCOC(=O)c1c(-c2cccs2)csc1NC(=O)CC(C)C,-4.5%,12.1,?,-4.4%,6.5,?
CC(C)(C)OC(=O)N1CCC(c2c(C(=O)NCc3ccccc3)cnn2-c2cccc(F)c2)CC1,-28.3%[46 µM],/,/,/,/,/
CC(=O)NC1=NN(C(C)=O)C(c2cccs2)S1 (stereo not given),2.6%,-100.0*,-8.9%,3.3%,2.3,-10.6%
COC(=O)c1cnc(SCc2ccc([N+](=O)[O-])cc2)n1C,14.5%[46 µM],/,-4.4%,/,/,/
COc1ccccc1NC(=S)NCCc1ccc(S(N)(=O)=O)cc1,/,/,?,3.2%,/,/
O=C(OCc1nnc(-c2ccccc2)o1)c1ccc(S(=O)(=O)NCc2ccco2)cc1,-8.4%,27.4,15.5%,-3.2%,-6.6,11.2µM*
O=C(CSc1ncccc1C(=O)Oc1ccccc1Cl)Nc1ccc(C(F)(F)F)cc1Cl,1.9%[46 µM],/,/,/,/,/
CCCC(c1nnnn1Cc1ccco1)N1CCN(C2CCCC2)CC1 (stereo not given),3.6%,4.8,-3.5%,1.0%,-3.9,-7.0%
